Measured values from article PMC7862700, “An all-to-all approach to the identification of sequence-specific readers for epigenetic DNA modifications on cytosine”.

Legend:
Assay in all cases: DAPPL (digital affinity profiling via proximity ligation, sequencing); 10 mM Tris-HCl pH 7.5, 50 mM NaCl, 1 mM DTT, 4% glycerol, room temperature, 30 min; GST-TFs on glutathione beads, 16-mer random dsDNA library, 0.1% formaldehyde crosslink after washing; high values mean tight binding
[1] = molecular target: T1, FEV (Homo sapiens, UniProt Q99581 1-238); conditions: protein: recombinant; tags: N-terminal GST; dsDNA, one strand shown
T1 sequence: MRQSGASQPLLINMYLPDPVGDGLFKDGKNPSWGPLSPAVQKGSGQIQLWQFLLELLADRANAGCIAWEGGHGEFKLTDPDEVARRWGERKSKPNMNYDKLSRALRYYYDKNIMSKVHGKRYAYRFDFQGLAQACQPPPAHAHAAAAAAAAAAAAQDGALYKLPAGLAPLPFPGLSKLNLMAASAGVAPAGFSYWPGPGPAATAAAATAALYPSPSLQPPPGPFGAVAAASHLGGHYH
Outline: (§1)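 Human transcription factors were made in yeast as GST fusions, captured on glutathione beads and barcoded with DNA. With a tag-only sample included, the pool was incubated with 200 nmole of a random double-stranded 16-mer DNA library in Tris/NaCl/DTT/glycerol buffer at room temperature for 30 min, then crosslinked with 0.1% formaldehyde after washing, ligated by proximity, amplified and sequenced. For binding signal, each hexamer's read frequency for a factor is divided by its frequency for the tag-only sample.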

[2] = molecular target: ETV5 (Homo sapiens, UniProt P41161 1-510); conditions: protein: recombinant; tags: N-terminal GST; dsDNA, one strand shown
Outline: as §1

[3] = molecular target: HSF1 (Homo sapiens, UniProt Q00613 1-529); conditions: protein: recombinant; tags: N-terminal GST; chain copies: 3; dsDNA, one strand shown
Outline: as §1

[4] = molecular target: T2, SPIC (Homo sapiens, UniProt Q8N5J4 1-248); conditions: protein: recombinant; tags: N-terminal GST; dsDNA, one strand shown
T2 sequence: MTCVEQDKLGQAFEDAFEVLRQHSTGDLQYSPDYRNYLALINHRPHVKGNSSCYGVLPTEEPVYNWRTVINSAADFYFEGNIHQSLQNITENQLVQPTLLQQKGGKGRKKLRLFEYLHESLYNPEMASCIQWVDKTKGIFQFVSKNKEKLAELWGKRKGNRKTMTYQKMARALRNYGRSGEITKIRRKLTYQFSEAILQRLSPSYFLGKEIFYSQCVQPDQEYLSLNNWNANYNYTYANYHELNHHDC
Outline: as §1

[5] = molecular target: ELF4 (Homo sapiens, UniProt Q99607 1-663); conditions: protein: recombinant; tags: N-terminal GST; dsDNA, one strand shown
Outline: as §1

[6] = molecular target: T3, ELK4 (Homo sapiens, UniProt P28324-2 1-405); conditions: protein: recombinant; tags: N-terminal GST; dsDNA, one strand shown
T3 sequence: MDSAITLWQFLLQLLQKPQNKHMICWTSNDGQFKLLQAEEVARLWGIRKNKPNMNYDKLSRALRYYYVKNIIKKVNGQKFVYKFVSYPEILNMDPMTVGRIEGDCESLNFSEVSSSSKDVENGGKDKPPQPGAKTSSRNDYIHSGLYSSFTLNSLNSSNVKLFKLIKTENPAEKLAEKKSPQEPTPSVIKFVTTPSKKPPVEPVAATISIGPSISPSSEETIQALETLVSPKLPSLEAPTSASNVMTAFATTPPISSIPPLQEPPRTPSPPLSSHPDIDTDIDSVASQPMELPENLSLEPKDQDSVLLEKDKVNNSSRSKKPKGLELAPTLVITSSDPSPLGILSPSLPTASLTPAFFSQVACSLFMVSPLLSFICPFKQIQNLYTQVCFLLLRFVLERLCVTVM
Outline: as §1

[7] = molecular target: T4, ETV2 (Homo sapiens, UniProt O00321 1-342); conditions: protein: recombinant; tags: N-terminal GST; dsDNA, one strand shown
T4 sequence: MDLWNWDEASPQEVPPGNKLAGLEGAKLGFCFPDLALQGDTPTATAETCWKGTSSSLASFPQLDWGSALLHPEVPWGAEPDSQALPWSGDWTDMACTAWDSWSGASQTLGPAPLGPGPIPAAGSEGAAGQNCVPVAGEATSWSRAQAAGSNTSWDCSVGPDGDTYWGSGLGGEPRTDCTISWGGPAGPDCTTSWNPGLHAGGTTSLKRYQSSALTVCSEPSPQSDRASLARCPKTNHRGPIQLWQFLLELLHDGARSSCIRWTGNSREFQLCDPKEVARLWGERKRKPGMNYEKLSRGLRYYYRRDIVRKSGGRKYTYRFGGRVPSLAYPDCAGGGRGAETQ
Outline: as §1

[8] = molecular target: T5, ELF3 (Homo sapiens, UniProt P78545 1-371); conditions: protein: recombinant; tags: N-terminal GST; dsDNA, one strand shown
T5 sequence: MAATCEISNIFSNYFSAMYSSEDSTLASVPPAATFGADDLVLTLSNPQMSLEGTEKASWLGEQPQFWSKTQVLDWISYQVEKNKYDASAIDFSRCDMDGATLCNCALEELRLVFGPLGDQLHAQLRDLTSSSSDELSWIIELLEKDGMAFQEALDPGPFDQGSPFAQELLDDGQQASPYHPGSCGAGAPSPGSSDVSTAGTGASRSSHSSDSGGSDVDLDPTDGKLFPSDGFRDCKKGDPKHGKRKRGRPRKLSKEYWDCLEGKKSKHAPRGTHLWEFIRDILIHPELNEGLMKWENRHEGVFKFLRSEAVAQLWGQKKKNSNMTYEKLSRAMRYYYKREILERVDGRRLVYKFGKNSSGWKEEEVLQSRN
Outline: as §1

[9] = molecular target: CRX (Homo sapiens, UniProt O43186 1-299); conditions: protein: recombinant; tags: N-terminal GST; dsDNA, one strand shown
Outline: as §1

[10] = molecular target: ETV1 (Homo sapiens, UniProt P50549 1-477); conditions: protein: recombinant; tags: N-terminal GST; dsDNA, one strand shown
Outline: as §1

[11] = molecular target: T6, ERF (Homo sapiens, UniProt P50548 1-548); conditions: protein: recombinant; tags: N-terminal GST; dsDNA, one strand shown
T6 sequence: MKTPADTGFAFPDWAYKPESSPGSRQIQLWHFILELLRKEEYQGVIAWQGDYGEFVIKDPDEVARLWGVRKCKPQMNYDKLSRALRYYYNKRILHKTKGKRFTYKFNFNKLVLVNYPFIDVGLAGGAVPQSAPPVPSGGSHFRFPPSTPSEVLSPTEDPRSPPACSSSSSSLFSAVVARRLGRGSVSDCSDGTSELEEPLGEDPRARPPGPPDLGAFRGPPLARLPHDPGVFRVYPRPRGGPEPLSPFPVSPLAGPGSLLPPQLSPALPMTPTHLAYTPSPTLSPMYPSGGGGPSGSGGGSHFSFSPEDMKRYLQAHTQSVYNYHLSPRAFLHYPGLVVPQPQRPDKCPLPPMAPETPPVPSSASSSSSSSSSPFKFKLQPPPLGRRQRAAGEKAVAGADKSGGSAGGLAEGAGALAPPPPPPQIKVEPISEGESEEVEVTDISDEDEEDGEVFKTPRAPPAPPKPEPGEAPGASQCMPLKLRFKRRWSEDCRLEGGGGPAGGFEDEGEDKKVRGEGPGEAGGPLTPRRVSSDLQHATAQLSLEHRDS
Outline: as §1

[12] = molecular target: T7, ETV3L (Homo sapiens, UniProt Q6ZN32 1-361); conditions: protein: recombinant; tags: N-terminal GST; dsDNA, one strand shown
T7 sequence: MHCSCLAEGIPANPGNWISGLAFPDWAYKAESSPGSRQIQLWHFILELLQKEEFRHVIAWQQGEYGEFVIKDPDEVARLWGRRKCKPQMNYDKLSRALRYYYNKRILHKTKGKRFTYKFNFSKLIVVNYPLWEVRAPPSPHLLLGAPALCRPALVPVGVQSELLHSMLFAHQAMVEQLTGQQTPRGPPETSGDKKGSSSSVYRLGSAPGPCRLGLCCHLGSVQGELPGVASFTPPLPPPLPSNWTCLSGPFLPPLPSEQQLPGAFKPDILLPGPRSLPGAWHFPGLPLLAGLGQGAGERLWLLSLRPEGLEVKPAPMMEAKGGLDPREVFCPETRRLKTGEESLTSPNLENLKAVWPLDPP
Outline: as §1

[13] = molecular target: T8, ETS2 (Homo sapiens, UniProt P15036 1-469); conditions: protein: recombinant; tags: N-terminal GST; dsDNA, one strand shown
T8 sequence: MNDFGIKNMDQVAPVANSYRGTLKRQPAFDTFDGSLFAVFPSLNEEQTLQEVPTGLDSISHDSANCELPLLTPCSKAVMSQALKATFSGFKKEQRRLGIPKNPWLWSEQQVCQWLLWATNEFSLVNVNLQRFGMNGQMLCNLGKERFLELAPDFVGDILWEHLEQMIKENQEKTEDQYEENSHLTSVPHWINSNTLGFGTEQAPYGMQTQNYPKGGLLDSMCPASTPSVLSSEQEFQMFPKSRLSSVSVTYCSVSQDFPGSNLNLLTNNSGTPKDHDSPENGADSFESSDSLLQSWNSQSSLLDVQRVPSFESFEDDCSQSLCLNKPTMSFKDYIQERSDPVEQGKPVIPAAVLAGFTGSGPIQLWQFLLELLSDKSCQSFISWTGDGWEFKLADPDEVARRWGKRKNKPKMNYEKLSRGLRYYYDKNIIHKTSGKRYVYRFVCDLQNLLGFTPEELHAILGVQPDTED
Outline: as §1

[14] = molecular target: T9, SPDEF (Homo sapiens, UniProt O95238 1-335); conditions: protein: recombinant; tags: N-terminal GST; dsDNA, one strand shown
T9 sequence: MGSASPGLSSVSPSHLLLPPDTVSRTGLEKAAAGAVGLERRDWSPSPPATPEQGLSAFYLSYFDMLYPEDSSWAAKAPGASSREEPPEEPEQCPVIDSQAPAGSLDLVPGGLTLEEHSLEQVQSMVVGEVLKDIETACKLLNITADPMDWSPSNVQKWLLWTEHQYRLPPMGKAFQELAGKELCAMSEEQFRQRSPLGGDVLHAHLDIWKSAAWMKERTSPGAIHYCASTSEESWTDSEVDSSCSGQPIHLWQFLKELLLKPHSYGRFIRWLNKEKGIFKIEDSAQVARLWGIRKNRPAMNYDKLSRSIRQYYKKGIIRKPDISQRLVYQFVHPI
Outline: as §1

[15] = molecular target: T10, ETV7 (Homo sapiens, UniProt Q9Y603 1-341); conditions: protein: recombinant; tags: N-terminal GST; dsDNA, one strand shown
T10 sequence: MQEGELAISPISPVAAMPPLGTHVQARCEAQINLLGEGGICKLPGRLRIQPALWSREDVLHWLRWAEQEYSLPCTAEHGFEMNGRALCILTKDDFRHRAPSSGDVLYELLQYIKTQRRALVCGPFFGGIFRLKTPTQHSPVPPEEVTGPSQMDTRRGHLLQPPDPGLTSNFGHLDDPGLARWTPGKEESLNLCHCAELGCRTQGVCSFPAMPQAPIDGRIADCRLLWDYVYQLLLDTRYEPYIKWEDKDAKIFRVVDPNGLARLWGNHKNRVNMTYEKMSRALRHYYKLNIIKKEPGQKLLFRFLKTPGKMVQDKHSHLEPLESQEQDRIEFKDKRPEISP
Outline: as §1

[16] = molecular target: T11, ELF5 (Homo sapiens, UniProt Q9UKW6-2 1-255); conditions: protein: recombinant; tags: N-terminal GST; dsDNA, one strand shown
T11 sequence: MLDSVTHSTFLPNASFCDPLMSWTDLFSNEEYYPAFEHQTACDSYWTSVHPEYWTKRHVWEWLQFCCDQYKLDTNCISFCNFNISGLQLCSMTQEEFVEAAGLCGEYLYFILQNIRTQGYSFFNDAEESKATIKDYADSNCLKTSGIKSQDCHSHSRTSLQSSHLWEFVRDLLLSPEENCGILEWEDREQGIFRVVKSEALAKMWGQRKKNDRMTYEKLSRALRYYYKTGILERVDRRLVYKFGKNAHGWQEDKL
Outline: as §1

[17] = molecular target: T12, ETV3 (Homo sapiens, UniProt P41162-2 1-143); conditions: protein: recombinant; tags: N-terminal GST; dsDNA, one strand shown
T12 sequence: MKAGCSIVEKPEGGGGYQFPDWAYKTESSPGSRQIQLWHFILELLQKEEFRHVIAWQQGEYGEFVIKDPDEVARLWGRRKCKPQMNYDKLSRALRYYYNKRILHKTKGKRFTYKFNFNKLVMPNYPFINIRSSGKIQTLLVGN
Outline: as §1

[18] = molecular target: ETV6 (Homo sapiens, UniProt P41212 1-452); conditions: protein: recombinant; tags: N-terminal GST; dsDNA, one strand shown
Outline: as §1

Chain of ETV6 (P41212 whole entry): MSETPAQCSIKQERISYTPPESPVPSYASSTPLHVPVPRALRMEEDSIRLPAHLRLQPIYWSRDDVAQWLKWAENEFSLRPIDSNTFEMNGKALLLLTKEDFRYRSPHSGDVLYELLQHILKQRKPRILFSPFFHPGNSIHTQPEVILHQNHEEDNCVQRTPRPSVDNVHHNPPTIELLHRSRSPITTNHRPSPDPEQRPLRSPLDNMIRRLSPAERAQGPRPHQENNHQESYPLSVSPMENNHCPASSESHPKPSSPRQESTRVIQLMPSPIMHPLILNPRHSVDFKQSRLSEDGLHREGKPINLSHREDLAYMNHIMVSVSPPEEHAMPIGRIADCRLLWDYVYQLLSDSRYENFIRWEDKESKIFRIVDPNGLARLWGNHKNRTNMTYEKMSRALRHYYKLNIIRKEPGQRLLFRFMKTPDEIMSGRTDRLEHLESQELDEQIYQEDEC
Chain of CRX (O43186 whole entry): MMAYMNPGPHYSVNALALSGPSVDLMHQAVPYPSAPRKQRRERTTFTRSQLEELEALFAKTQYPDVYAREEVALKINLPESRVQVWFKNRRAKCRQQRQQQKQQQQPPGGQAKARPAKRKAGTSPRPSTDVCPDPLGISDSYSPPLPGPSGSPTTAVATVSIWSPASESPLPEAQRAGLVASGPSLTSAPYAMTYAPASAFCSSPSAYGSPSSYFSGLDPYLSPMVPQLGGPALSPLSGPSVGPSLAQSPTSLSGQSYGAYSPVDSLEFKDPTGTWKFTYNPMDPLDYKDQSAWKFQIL
Chain of HSF1 (Q00613 whole entry): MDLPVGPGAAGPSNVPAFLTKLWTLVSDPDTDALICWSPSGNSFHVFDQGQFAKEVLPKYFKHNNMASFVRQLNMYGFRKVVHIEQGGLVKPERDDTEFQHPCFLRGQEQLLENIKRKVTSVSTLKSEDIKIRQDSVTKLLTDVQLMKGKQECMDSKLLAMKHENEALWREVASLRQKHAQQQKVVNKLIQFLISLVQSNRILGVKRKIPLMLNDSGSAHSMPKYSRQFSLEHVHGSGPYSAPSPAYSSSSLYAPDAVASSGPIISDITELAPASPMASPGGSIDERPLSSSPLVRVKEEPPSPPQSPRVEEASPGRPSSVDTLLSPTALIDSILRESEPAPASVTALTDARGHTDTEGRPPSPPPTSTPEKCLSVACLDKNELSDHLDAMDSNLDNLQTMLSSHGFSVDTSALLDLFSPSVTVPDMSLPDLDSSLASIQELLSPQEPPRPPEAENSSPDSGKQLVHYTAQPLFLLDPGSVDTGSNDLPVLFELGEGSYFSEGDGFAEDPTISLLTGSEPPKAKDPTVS
Chain of ELF4 (Q99607 whole entry): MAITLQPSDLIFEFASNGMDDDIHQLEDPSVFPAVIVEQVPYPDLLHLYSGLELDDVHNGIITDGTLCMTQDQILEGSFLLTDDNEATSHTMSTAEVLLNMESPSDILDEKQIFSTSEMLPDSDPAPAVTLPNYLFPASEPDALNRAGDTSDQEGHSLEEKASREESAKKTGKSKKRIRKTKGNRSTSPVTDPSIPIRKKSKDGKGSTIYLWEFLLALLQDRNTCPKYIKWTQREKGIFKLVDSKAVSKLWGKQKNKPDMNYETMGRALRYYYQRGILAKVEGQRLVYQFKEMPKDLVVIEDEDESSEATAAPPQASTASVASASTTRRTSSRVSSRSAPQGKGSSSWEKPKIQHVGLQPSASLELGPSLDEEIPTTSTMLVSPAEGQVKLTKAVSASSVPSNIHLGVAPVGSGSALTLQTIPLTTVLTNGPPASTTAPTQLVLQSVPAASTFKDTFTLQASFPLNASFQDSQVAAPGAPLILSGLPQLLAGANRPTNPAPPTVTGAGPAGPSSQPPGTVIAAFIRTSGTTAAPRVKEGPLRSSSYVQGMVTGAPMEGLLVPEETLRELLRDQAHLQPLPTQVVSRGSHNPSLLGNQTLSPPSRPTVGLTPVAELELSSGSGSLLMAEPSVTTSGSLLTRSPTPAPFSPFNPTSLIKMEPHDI
Chain of ETV1 (P50549 whole entry): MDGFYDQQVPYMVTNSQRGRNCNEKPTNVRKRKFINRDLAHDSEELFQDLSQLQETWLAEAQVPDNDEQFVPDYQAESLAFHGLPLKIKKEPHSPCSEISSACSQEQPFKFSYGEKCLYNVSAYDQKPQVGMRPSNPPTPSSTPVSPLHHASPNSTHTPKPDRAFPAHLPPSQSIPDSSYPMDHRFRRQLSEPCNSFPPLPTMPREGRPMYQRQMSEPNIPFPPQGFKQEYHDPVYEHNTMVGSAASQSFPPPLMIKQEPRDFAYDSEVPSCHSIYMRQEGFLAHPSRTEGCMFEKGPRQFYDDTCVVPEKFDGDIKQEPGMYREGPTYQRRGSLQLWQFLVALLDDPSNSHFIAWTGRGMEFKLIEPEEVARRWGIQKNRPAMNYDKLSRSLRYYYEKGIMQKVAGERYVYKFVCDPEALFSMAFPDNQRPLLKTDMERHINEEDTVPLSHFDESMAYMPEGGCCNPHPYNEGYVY
Chain of ETV5 (P41161 whole entry): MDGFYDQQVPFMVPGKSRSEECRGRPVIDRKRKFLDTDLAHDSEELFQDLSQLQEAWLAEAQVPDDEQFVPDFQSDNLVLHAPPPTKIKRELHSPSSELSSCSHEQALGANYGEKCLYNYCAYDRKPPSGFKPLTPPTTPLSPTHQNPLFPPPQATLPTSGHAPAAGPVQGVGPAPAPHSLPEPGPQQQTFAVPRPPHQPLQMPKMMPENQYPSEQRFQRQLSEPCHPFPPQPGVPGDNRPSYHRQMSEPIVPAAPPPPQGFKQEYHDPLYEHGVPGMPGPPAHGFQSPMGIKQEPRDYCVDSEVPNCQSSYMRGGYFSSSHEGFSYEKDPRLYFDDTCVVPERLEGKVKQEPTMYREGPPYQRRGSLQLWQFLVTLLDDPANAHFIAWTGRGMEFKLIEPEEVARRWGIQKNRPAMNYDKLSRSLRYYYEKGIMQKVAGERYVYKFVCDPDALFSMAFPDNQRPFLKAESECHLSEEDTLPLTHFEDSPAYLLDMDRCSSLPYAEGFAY

Sequence	binding signal [1]	binding signal [2]	binding signal [3]	binding signal [4]	binding signal [5]	binding signal [6]	binding signal [7]	binding signal [8]	binding signal [9]	binding signal [10]	binding signal [11]	binding signal [12]	binding signal [13]	binding signal [14]	binding signal [15]	binding signal [16]	binding signal [17]	binding signal [18]
TGCTCC	1.38 fold enrichment (6-mer frequency, TF over GST control)	1.42 fold enrichment (6-mer frequency, TF over GST control)	1.27 fold enrichment (6-mer frequency, TF over GST control)	1.45 fold enrichment (6-mer frequency, TF over GST control)	1.41 fold enrichment (6-mer frequency, TF over GST control)	1.41 fold enrichment (6-mer frequency, TF over GST control)	1.48 fold enrichment (6-mer frequency, TF over GST control)	1.47 fold enrichment (6-mer frequency, TF over GST control)	1.12 fold enrichment (6-mer frequency, TF over GST control)	1.31 fold enrichment (6-mer frequency, TF over GST control)	1.42 fold enrichment (6-mer frequency, TF over GST control)	1.45 fold enrichment (6-mer frequency, TF over GST control)	1.45 fold enrichment (6-mer frequency, TF over GST control)	1.74 fold enrichment (6-mer frequency, TF over GST control)	1.63 fold enrichment (6-mer frequency, TF over GST control)	1.37 fold enrichment (6-mer frequency, TF over GST control)	1.37 fold enrichment (6-mer frequency, TF over GST control)	1.34 fold enrichment (6-mer frequency, TF over GST control)
ACGACT	1.28 fold enrichment (6-mer frequency, TF over GST control)	1.15 fold enrichment (6-mer frequency, TF over GST control)	1.2 fold enrichment (6-mer frequency, TF over GST control)	1.26 fold enrichment (6-mer frequency, TF over GST control)	1.23 fold enrichment (6-mer frequency, TF over GST control)	1.39 fold enrichment (6-mer frequency, TF over GST control)	1.27 fold enrichment (6-mer frequency, TF over GST control)	1.11 fold enrichment (6-mer frequency, TF over GST control)	1.19 fold enrichment (6-mer frequency, TF over GST control)	1.29 fold enrichment (6-mer frequency, TF over GST control)	1.15 fold enrichment (6-mer frequency, TF over GST control)	1.28 fold enrichment (6-mer frequency, TF over GST control)	1.28 fold enrichment (6-mer frequency, TF over GST control)	1.19 fold enrichment (6-mer frequency, TF over GST control)	1.17 fold enrichment (6-mer frequency, TF over GST control)	1.23 fold enrichment (6-mer frequency, TF over GST control)	1.22 fold enrichment (6-mer frequency, TF over GST control)	1.17 fold enrichment (6-mer frequency, TF over GST control)
